Assay results: PubChem BioAssay AID1851 (National Center for Advancing Translational Sciences (NCATS), 2009)
About 2,600 (16%) of roughly 16,000 compounds were called active. Roughly 20% stayed inconclusive and do not appear here. Calls follow the shape of the dose curve; as a rule, active = well fitted curve in the direction sought with a large enough effect; inconclusive = small, poorly fitted or top-dose-only effect, or effect the other way; inactive = no such curve, though single readings can be large or run the other way. Not all results are given here.

molecular target: Cytochrome P450 2D6 (Homo sapiens) (UniProt P10635); test: Cytochrome panel assay with activity outcomes; conditions: recombinant CYP, pro-luciferin dealkylation, luminescence, p450-cyp2d6; series mostly up to 57.1 µM; activity, negative = inhibition: at the top concentration
% is scaled to controls: 0 for no effect and ±100 for the full control effect.

Sequence of Cytochrome P450 2D6 (Homo sapiens) (P10635 whole entry, looked up): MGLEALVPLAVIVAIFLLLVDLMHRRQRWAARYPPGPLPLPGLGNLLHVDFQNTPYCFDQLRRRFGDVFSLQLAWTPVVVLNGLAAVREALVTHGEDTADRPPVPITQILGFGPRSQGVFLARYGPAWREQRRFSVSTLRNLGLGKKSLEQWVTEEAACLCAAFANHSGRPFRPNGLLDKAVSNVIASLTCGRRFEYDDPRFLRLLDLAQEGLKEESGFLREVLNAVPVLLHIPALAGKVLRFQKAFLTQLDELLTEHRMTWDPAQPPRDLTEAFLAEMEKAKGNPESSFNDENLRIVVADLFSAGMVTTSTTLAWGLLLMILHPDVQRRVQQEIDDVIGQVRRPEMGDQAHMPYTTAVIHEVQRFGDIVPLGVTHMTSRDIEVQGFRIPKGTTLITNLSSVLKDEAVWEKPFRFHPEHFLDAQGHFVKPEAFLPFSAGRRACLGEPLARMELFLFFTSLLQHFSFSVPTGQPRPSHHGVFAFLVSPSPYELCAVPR

AC50, active:
CN(C)c1ccc(-c2cc(N(C)Cc3ccco3)ncn2)cc1 7.94 µM, COc1cccc(-c2nc(NC3CC3)c3ccccc3n2)c1 7.94 µM, CCOC(=O)c1ccc(S(=O)(=O)Nc2ccc3cn[nH]c3c2)cc1 12.6 µM, COc1cccc(-c2cncnc2NCCc2cnc[nH]2)c1 7.94 µM, CCOC(=O)Cc1csc(NC(=O)CCCCCN2C(=O)c3ccccc3C2=O)n1 14.1 µM, CN(CC(=O)N1CCN(c2ccccc2)CC1)S(=O)(=O)c1cnc[nH]1 14.1 µM, O=[N+]([O-])c1c(NCCO)cc(Sc2nc3ccccc3s2)c2nonc12 14.1 µM

AC50, inactive:
CCC(NC(=O)c1ccccc1NC(=O)c1ccco1)C(=O)NC1CCCCC1 (configuration not stated)

activity, negative = inhibition, inactive:
CCc1nnc(NC(=O)C2CCN(C(=O)NC3CCCCC3)CC2)s1 35.1%, CC(=O)Nc1ccc2c(c1)/C(=C/c1ccc([N+](C)(C)C)cc1)c1ccccc1-2 -4.76% [at 11.4 µM], O=C(O)CSc1sc(=S)sc1SCC(=O)O -6.18%, C[C@@H]1CN2[C@H](c3ccc(Br)cc3)[C@H](C)CC[C@H]2C(=O)O1 -10.6% [at 11.4 µM], CCCCn1nnnc1SCC(=O)N1CCCC1 1.31%, COc1ccc(C/C(N)=N/OC(=O)Cc2ccccc2)cc1OC -9.36%, COc1ccc(C(=O)COC(=O)c2ccc(NC(=O)c3ccccc3)cc2)cc1 0.145%, Cn1cccc1C(=O)N1CCC2(CC1)CCN(c1ccccc1)CC2 9.63%, C/C(CCC(=O)OC[C@@H]1O[C@H](C#Cc2ccccc2)C=C[C@@H]1Oc1ccc(C)cc1)=N/OC[C@@H](O)[C@H]1O[C@H]2OC(C)(C)O[C@H]2[C@@H]1O 14.6% [at 11.4 µM], COC(=O)/C=C\c1cc(O)ccc1O -4.4%, Cc1cccn2c(=O)c(C=NCc3ccco3)c(Nc3ccc(SC(F)F)cc3)nc12 3.01%, CCOc1cc(NC(=S)NCC2CCCO2)c(OCC)cc1NC(=O)c1ccccc1C (configuration not stated) -28.8%, Cc1ccc(-c2csc(C(C#N)=C3CCCC3)n2)cc1 -8.56%, CCNc1ncc2nc(-c3cc(F)cc(F)c3)c(=O)n(Cc3cccs3)c2n1 1.18%, O=[N+]([O-])c1ccc(N2CCC(=NOCc3ccc(Cl)cc3)CC2)cc1 1.17%, Cc1ccc(S(=O)(=O)N(CC(=O)N/N=C/c2ccc(F)cc2)c2cccc3cccnc23)cc1 -8.45%, CCn1c(COc2ccccc2)nnc1SCC(=O)Nc1cc(OC)ccc1OC -25.2%, CCCOC(=O)c1c(NC(=O)/C=C/c2cnn(C)c2C)sc(C(=O)OCC)c1C 9.96%, CCc1ccc(N(C(=O)c2snc(C(N)=O)c2N)C(C(=O)NCCC(C)C)c2c[nH]c3ccccc23)cc1 (configuration not stated) -29.2%, COc1cc([C@H]2c3cc4c(cc3[C@@H](O)[C@@H]3COC(=O)[C@H]23)OCO4)cc(OC)c1OC -2.29%, COC(=O)[C@H]1C[C@@H]1[C@H](NC(=O)Oc1ccc(F)cc1)c1ccccc1 -5.03%, O=C(Nc1ccccc1)N(Cc1ccccc1)CC(O)C(F)(F)F (configuration not stated) -12.8%, CN1C[C@H](c2ccccc2)C(O)([C@]2(c3ccccc3)CN(C)C[C@@H](c3ccccc3)C2=O)[C@H](c2ccccc2)C1 (some centres not stated) -18.6% [at 11.4 µM], Cc1ccc(COn2c(-c3ccc(Cl)cc3)nc3ccc([N+](=O)[O-])cc32)cc1 -20.1%
